We go through eight compounds from PubChem BioAssay (NCI).

Holding throughout (assay): NCI-60 one-dose screen, 48 h (100 = growth as untreated, 0 = no growth, -100 = all killed)
What all share (conditions): 10 µM unless noted

Test [1] deals with NCI-H23 lung.
The test system of test [2] is NCI-H226 lung.
Test [3] relates to NCI-H322M lung.
For test [4], the system named is HOP-62 NSCLC.
Test [5] deals with NCI-H460 lung.
The test system of test [6] is HOP-92 NSCLC.
The subject of test [7] is A549/ATCC NSCLC.
Test [8] relates to 786-0 renal.
Test [9] relates to COLO 205 colon.
The test system of test [10] is DU-145 prostate.
In test [11] the test system is K-562 leukemia.
In test [12] the test system is MALME-3M melanoma.
Test [13] relates to MDA-MB-231 breast.
In test [14] the test system is RXF 393 renal.
The subject of test [15] is SF-268 CNS.
Test [16] concerns SF-295 CNS.
Test [17] relates to SF-539 CNS.
Test [18] concerns UACC-257 melanoma.
Test [19] deals with M14 melanoma.

The panel holds about 83,000 compounds, 20% with a hit somewhere; the sample as a whole holds those more often.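 In brief: 96-well plates, 48 h treatment, single concentration, percent growth endpoint.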 Values without a mark were called inactive. Active and inactive are the calls of the source. The calls were made as follows: active = growth percent below 10; inactive = the rest.

Turning to `O=C(CSc1nnc(-c2cc(-c3ccccc3)nc3ccccc23)o1)c1ccc(Br)cc1`, the growth in [1] was 106%; in [2] it was 104%; in test [3], 103%; in test [4], 101%; in test [5] it was 106%; in test [6] it was 114%. Also, the growth in [7] was 105%; in test [8] it was 104%; in [9] it was 119%; in [10], 106%; in test [11], 91%; in test [12] it was 97.3%. Also, the growth in [13] is 95.4%; in test [14], 108%; in test [15], 93.8%; in test [16] it was 107%; in test [17] it was 99.6%; in test [18], 111%. In test [19], the growth is 101%.
Turning to `N/C(=N\c1nc2ccccc2s1)NC(=O)Nc1ccccc1Cl`, the growth in test [1] was 34.9%; in [2] it was 35.3%; in test [3] it was 45%; in test [4] it was 28.6%; in test [5], 12.7%; in test [6], 139%. The growth in test [7] is 21.6%; in test [8] it was 36.6%; in test [9], -44.4% (active); in [10], 21.8%; in [11], 6.5% (active); in test [12] it was 63.3%. In addition, the growth is 42.1% in test [13]; -13.9% (active) in test [14]; 60.9% in [15]; 9.08% (active) in [16]; -14.2% (active) in test [17]; 62.3% in [18]. For the same compound, the growth in [19] is 13.4%.
Consider `COc1ccc2nc(-c3ccc(Cl)cc3)cc(-c3nnc(SCC(=O)Nc4ccc(C(C)=O)cc4)n3-c3ccccc3)c2c1`, for which the growth in test [1] was 100%; in test [2] it was 99.1%; in test [3], 91.5%; in test [4], 100%; in test [5] it was 102%; in test [6] it was 111%. For the same compound, the growth in [7] is 93.2%; in [8], 91.4%; in [9], 101%; in test [10] it was 105%; in test [11] it was 104%; in [12] it was 92.9%. The growth in [13] was 86.8%; in test [14], 102%; in [15], 87.3%; in test [16], 102%; in [17], 85.4%; in test [18], 110%. Further, the growth in test [19] was 93.8%.
Take `COc1ccccc1-n1c(-c2ccc(O)cc2C)cn2c3c(=O)[nH]c(=O)n(C)c3nc12`: the growth is 91.6% in test [1]; 92.4% in [2]; 113% in test [3]; 79.3% in [4]; 93.1% in test [5]; 49.4% in test [6]. Further, the growth was 86.6% in [7]; 72.2% in [8]; 102% in test [9]; 112% in [10]; 98.9% in test [11]; 97.6% in test [12]. The growth was 65% in test [13]; 72.4% in test [14]; 86.4% in test [15]; 99.8% in [16]; 88.8% in test [17]; 82.2% in [18]. The growth in test [19] is 88.7%.
Take `NS(=O)(=O)c1ccc(-n2ncc3c(N/N=C/c4ccccc4)ncnc32)cc1`: the growth was 80.6% in test [1]; 107% in [2]; 94.6% in [3]; 104% in [4]; 66.4% in test [5]; 87.6% in [6]. The growth is 52% in test [7]; 93.2% in test [8]; 97.5% in test [9]; 73.1% in test [10]; 83.1% in test [11]; 85.6% in test [12]. In addition, the growth was 101% in [13]; -18.8% (active) in [14]; 76.9% in [15]; 29.8% in [16]; 76.2% in [17]; 62.4% in test [18]. In test [19], the growth was 116%.
On to `CC(=O)Nc1c(Cl)cc2c(c1Cl)Cc1cc([N+](=O)[O-])ccc1-2`, for which the growth was 88% in test [1]; 85% in [2]; 94.9% in test [3]; 69.6% in test [4]; 81.3% in test [5]; 53.3% in test [6]. Besides, the growth was 74.5% in [7]; 77.9% in test [8]; 103% in test [9]; 93.3% in [10]; 80.4% in test [11]; 68.2% in [12]. In addition, the growth in test [13] was 97.5%; in [14] it was 104%; in [15] it was 101%; in [16] it was 81.8%; in test [17], 89.1%; in test [18] it was 77.9%. Also, the growth in test [19] is 88.1%.
Turning to `O=C1C2C(C(=O)N1CC[Se][Se]CCN1C(=O)C3C(C1=O)[C@H]1C=C[C@@H]3C1)[C@H]1C=C[C@@H]2C1` (some centres not stated), the growth is -9.33% (active) in test [1]; -46.9% (active) in test [2]; 2.77% (active) in test [3]; -80.1% (active) in test [4]; -14.9% (active) in [5]; -74.4% (active) in test [6]. The growth in test [7] was -28.4% (active); in test [8], -84% (active); in [9] it was -86.6% (active); in test [10], -46.7% (active); in test [11], 7.86% (active); in [12], -35.6% (active). The growth in test [13] is -33.8% (active); in [14], -89% (active); in test [15], -45.8% (active); in test [16], -78.2% (active); in test [17], -86.7% (active); in test [18], -63.8% (active). In test [19], the growth was -20% (active).
For `O=C1CNc2cc(Cl)ccc2N1`, the growth in [1] was 96.7%; in test [2], 103%; in test [3], 106%; in test [4] it was 99.2%; in [5] it was 109%; in test [6], 102%. Moreover, the growth in [7] is 113%; in test [8], 109%; in test [9] it was 106%; in test [10], 121%; in test [11], 104%; in test [12], 104%. In addition, the growth was 98.3% in test [13]; 101% in test [14]; 103% in test [15]; 105% in test [16]; 106% in test [17]; 113% in test [18]. The growth in test [19] is 114%.
